From PubChem BioAssay
HIF-2a block: blocks HIF-2a reporter activity. 786-0 RCC cells HIF-2a reporter, luciferase luminescence, overnight. inhibition, % at 18.8 µM. 0.72% of 360,000 active. AID 624352;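 active means inhibition of the luminescence signal of 40% or more relative to plate controls, in a single-dose primary screen at 18.75 µM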
Shn3 3UTR inh: Schnurri-3 reporter inhibition in Clone20 osteoblasts; inhibition, % at 12.5 µM; 0.52% of 360,000 active; Clone20 osteoblast Shn3 3'UTR firefly luciferase, 24 h; AID 588674;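 active means mean inhibition of at least 75% with every replicate also reaching 75%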;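 further: 0% = median of neutral control wells and 100% = pilot-screen positive control compound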
KKLEB tox: reduces viability of KKLEB cystic fibrosis airway cells; 0.36% of 360,000 active; activity change (cytotoxicity), % at 5 µM; KKLEB CF airway cells viability, ATPlite luminescence, overnight; active compounds read low; cells stimulated with P. aeruginosa culture filtrate;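 active means corrected activity change at or below -50% at 5 µM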
CF NFkB inh: cystic fibrosis NF-kB activation inhibition; inhibition, % at 5 µM; 0.86% of 360,000 active; KKLEB NF-kB-GFP reporter, PAF-induced, GFP fluorescence overnight; AID 588850;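 active means at least 50% inhibition at 5 µM, scaled per plate between neutral and stimulator controls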;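 further: PAF is a Pseudomonas aeruginosa culture filtrate used as stimulus; plate controls were PAF-stimulated DMSO wells for no effect and unstimulated DMSO wells for full effect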
EBV LMP1 NFkB: inhibitors of Epstein-Barr LMP1-induced NF-kappaB reporter; LMP1-induced NF-kappaB luciferase reporter cells, luminescence; inhibition, % at 12.5 µM; 0.69% of 350,000 active; AID 504558; in the data active means inhibition above about 41%;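 further: 0% = neutral control wells and 100% = reference inhibitor control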
Peg3 prom inh: Peg3 promoter activity inhibition | HeLa PEG-Prom luciferase reporter, luminescence, overnight | inhibition, % at 20 µM | 1.7% of 360,000 active | AID 588405;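 active means inhibition of at least 50% at 20 µM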
Mdm2-MdmX confirm: Mdm2/MdmX (human) interaction inhibition, confirmed. SaOS-2 split-luciferase Mdm2/MdmX complementation, luminescence. 99% of 740 active. shares compounds with HIF-2a block. inhibition, % at 8 µM;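 active means mean inhibition of the luminescence signal across two replicates at or above 26 percent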
HIF-2a inh conf: HIF-2a inhibition, single concentration confirmation; inhibition, % at 18.8 µM; 56% of 1,800 active; AID 651580; shares compounds with HIF-2a block; 786-0 RCC cells, HIF-2a luciferase reporter luminescence, overnight;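 active means mean inhibition across four replicates of at least 40 percent at the single tested concentration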
HIF-1a counter: counter-screen for HIF-2a inhibitors: HIF-1a inhibition in MiaPaCa-2 cells | shares compounds with HIF-2a block | MiaPaCa-2 HIF-1a luciferase reporter, desferoxamine, overnight | inhibition, % at 18.8 µM | 72% of 1,800 active | AID 651589;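 active means mean inhibition of the reporter signal across four replicates at the single tested dose of 50% or more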
* hit, by the source's call; . = not tested or not shown. Compounds with a hit are over-represented: about 2.9% of the library has one in this group of screens.

SMILES	HIF-2a block	Shn3 3UTR inh	KKLEB tox	CF NFkB inh	EBV LMP1 NFkB	Peg3 prom inh	HIF-2a inh conf	HIF-1a counter	others
CCCCNC(=O)C1C(c2ccc(OC)cc2)=Nc2ccccc2N1C(=O)c1cccnc1 (stereo unspecified)	-25	.	.	.	.	.	.	.
Cc1ccc(C(=O)NC(C#N)=C(Cl)Cl)cc1	.	.	.	.	.	.	.	.	Mdm2-MdmX confirm=103*
CCn1c(SCC(N)=O)nc2cc(S(=O)(=O)N3CCOCC3)ccc21	14	1	0	9	-1	-1	.	.
CC(=O)Nc1cccc(C(=O)N/N=C/c2ccccc2F)c1	-123	-78	-5	-2	23	-122	.	.
Cc1cc(C(=O)COc2ccc(Br)cc2F)c(C)n1CC1CCCO1 (stereo unspecified)	-102	-18	-9	21	-19	-74	.	.
Oc1nc(Nc2cccc(Cl)c2)sc1/C=C1\C=Nc2ccccc21	-108	-19	-4	-7	-25	-10	.	.
Clc1ccc2c(N/N=C/c3cccnc3)ccnc2c1	-82	-6	5	-168	1	18	.	.
Nc1ccn(CC(=O)NCc2ccc3[nH]ccc3c2)c(=O)n1	0	4	-3	-15	-5	1	.	.
COc1ccc(OCc2n(CC(=O)OC3CC(C)CCC3C(C)C)c3ccccc3[n+]2C)cc1 (stereo unspecified)	95*	-3	-53*	64*	2	100*	-5	103*	Mdm2-MdmX confirm=102*
Cc1ccccc1Oc1cc(-n2ncc(Cl)c(Cl)c2=O)ncn1	98*	96*	-100*	96*	93*	105*	100*	106*
O=C(COC(=O)C12CC3CC(CC(Cl)(C3)C1)C2)Nc1ccc2[nH]c(=O)[nH]c2c1	30	-20	11	8	-1	6	.	.
Cc1cc2nc(Sc3c([N+](=O)[O-])nc(C)n3Cc3ccccc3)[nH]c2cc1C	53*	-41	-13	44	-19	33	17	32
COc1ccc(Cc2nnc(Nc3c(C)cccc3C)o2)cc1OC	16	-5	8	3	5	9	.	.
CCc1nc(SCC(=O)N2c3ccccc3CC2C)c2c(C)c(C)sc2n1 (stereo unspecified)	15	25	7	-9	16	6	.	.	Mdm2-MdmX confirm=101*
N#CC(C#N)=C1C=CC=CN1/C(=C\c1ccccc1Cl)C(=O)c1ccccc1	97*	87*	-58*	81*	0	108*	88*	94*
CC1Sc2ccc(S(=O)(=O)N3CCC(C(=O)NCc4ccc(Cl)cc4)CC3)cc2NC1=O (stereo unspecified)	12	51	9	7	2	-17	.	.
O=C(NCc1ccc(C(F)(F)F)cc1)c1ccc(-c2ccc(F)c(F)c2)c2ccoc12	-19	18	3	-2	.	-6	.	.
COc1cc(C(=O)NNC(=O)COc2cccc(F)c2)ccc1OCC(=O)N1CCOCC1	2	-3	9	-11	4	8	.	.
O=C(CSc1nnc(-c2ccc(Br)cc2)o1)Nc1cccc(C(=O)O)c1	63*	28	18	-4	75*	24	63*	-98
N=c1c2c(-c3ccccc3)c(-c3ccccc3)n(Cc3ccco3)c2ncn1CCCN1CCOCC1	7	20	0	22	-12	99*	.	.	Mdm2-MdmX confirm=102*
CCc1ccc(NC(=O)c2nc(S(=O)(=O)Cc3ccccc3)ncc2Cl)cc1	95*	96*	-97*	91*	23	101*	88*	87*	Mdm2-MdmX confirm=103*
CCC(C)[C@H](N)C(=O)N[C@H]1CCC2C3CC=C4C[C@@H](O)CC[C@]4(C)C3CC[C@@]21C (stereo partly specified)	86*	18	-67*	32	-11	110*	-1	50*
COc1cc2oc3ccc(C#Cc4ccc(N)cc4)cc3c(=O)c2cc1OC	-47	-38	-9	-17	-29	-108	.	.
CCN(CC)CC(=O)c1ccc(-c2ccccc2)cc1	46*	13	12	-7	-3	-7	7	28
O=C(O)c1cccc(NC(=S)NC(=O)c2ccc3ccccc3c2)c1	74*	15	18	-10	8	25	76*	-26
SMILES	HIF-2a block	Shn3 3UTR inh	KKLEB tox	CF NFkB inh	EBV LMP1 NFkB	Peg3 prom inh	HIF-2a inh conf	HIF-1a counter	others
COC(=O)c1cccc(NC(=O)NC(=O)c2ccccc2Cl)c1	57*	23	-25	-5	37	-1	64*	-68
CCn1c(Cl)c(C=O)s/c1=N\S(=O)(=O)c1ccccc1	95*	99*	-85*	88*	0	105*	99*	105*	Mdm2-MdmX confirm=103*
C#CCN(C[C@@H]1[C@@H](OC(=O)NCc2ccccc2F)[C@@H](OC(=O)NCc2ccccc2F)CN(C(=O)OC(C)C)N1C(=O)OC(C)C)S(=O)(=O)c1ccc(C)cc1	-7	22	6	32	-27	3	.	.
Cc1nc(S(=O)(=O)N(C)c2ccccc2)c(C#N)c(C)c1Cl	14	-10	-6	14	19	54*	.	.	Mdm2-MdmX confirm=103*
C=CCn1c(C)cc(C(=O)Cn2ncc(Cl)c(Cl)c2=O)c1C	94*	64	-54*	88*	-47	101*	3	105*
CCCC(=O)NNC(=O)CCC(=O)Nc1ccccc1Cl	18	9	-13	-2	-13	0	.	.
O=C(O)/C=C/C(=O)c1ccc2c(c1)CCc1ccccc1-2	50*	81	3	64*	4	100*	57*	103*
O=c1cccc2c1c1cc[nH]c3ccc(=O)n2c31	36	-27	-4	47	16	28	.	.	Mdm2-MdmX confirm=93*
Cc1cccn2c(=O)c3cc(C(=O)NCc4ccco4)c(=N)n(CCc4ccccc4)c3nc12	11	-16	-11	-71	-3	13	.	.
COCC(C)NC(=O)C(C)Oc1ccccc1 (stereo unspecified)	18	-8	12	-2	4	6	.	.
Nc1nc2ccc(S(=O)(=O)c3ccc4nc(N)sc4c3)cc2s1	48*	-15	-20	17	-8	13	41*	-20
CC1CCN(S(=O)(=O)c2ccc(NC(=O)c3ccncc3)cc2)CC1	20	51	-17	8	8	14	.	.
O=[N+]([O-])c1ccc(Oc2cccc(Br)c2)c2ccncc12	45*	-13	-23	32	3	36	29	77*
